# Bioassay records as filed in PubChem BioAssay.
# An excerpt weighted towards active compounds, which were near 6.1% of everything screened.
# D1 agonist = agonists of human D1 dopamine receptor. P21728. actives 1% (n = 360,000). HEK293 T-REx D1 cells, calcium flux, agonist mode. AID 504660. activation, % at 2 µM; in the data active means activation above about 30%; further: 0% is about no effect
#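 Inducible HEK293 T-REx D1 cells, force-coupled to calcium signalling, were plated at 4000 cells/well with tetracycline and held overnight at 30 C. After no-wash calcium dye loading, compound-evoked calcium rise over 180 s flagged agonists.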
# D1 PAM = potentiators of human D1 dopamine receptor | potentiation, % at 10 µM | actives 0.036% (n = 360,000) | P21728 | HEK293 TREx D1 cells, calcium flux, dopamine EC20 potentiation; in the data active means potentiation above about 30%; further: 0% is about no effect
# D1 antag = blocks dopamine activation of the human D1 receptor; activity change, negative = inhibition, % at 10 µM; HEK293 TREx D1 cells, calcium flux, dopamine EC80; stronger effect = lower value; AID 504652; actives 3.2% (n = 360,000); in the data active means activity change below about -30%; further: on the % scale 0 is the no-effect control and ±100 the full control effect
#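 Antagonism measured as reduced calcium response to an EC80 dopamine addition following 180 s compound pre-read; cells were inducible HEK293 Trex D1 plated overnight at 30 C, read kinetically at 1 cycle/sec.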
# DRD3 antagonist = antagonists of human D3 dopamine receptor | P35462 | D3R cells, DiscoveRx beta-arrestin luminescence, antagonist mode; stronger effect = lower value | max response, negative = inhibition, % | actives 2.5% (n = 360,000); in the data active means max response below about -50%; further: on the % scale 0 is the no-effect control and ±100 the full control effect
#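 Cells expressing the human receptor were seeded at 1500 cells/well, incubated overnight at 37 degrees C in 5% CO2, then exposed to library compounds with dopamine controls for 90 minutes at 37 degrees C before luminescent detection.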
# D3 ag = agonists of human D3 dopamine receptor; max activation, %; actives 0.58% (n = 410,000); P35462; D3R DiscoveRx beta-arrestin cells, luminescence, 90 min; in the data active means max activation above about 30%; further: 0% is about no effect
#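 Agonist-mode cell screen: cells plated at 1500/well and incubated overnight at 37 °C, then exposed to library compounds for 90 min at 37 °C. Detection reagent was added for 30–60 min at room temperature, and luminescence was read.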
# ERG-DNA inh = ERG Ets/DNA interaction inhibition; P11308; actives 0.028% (n = 370,000); AID 624246; Potency, µM (series often up to 76.9 µM), without a hit: top-dose FP activity, negative = inhibition, hits mostly inhibitors; fluorescence polarization, His-ERG Ets domain / labelled DNA; active means well fitted inhibition curve with a large enough effect in the polarisation, with a control signal flat; the % refers to the polarisation;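 further: polarization taken with two DNA probes labelled with fluorescein and Texas red; potency means the concentration at half of the fitted maximal effect; % of control where 0% means no effect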
# Target sequence (P11308 whole entry, looked up, the tested form may be a part): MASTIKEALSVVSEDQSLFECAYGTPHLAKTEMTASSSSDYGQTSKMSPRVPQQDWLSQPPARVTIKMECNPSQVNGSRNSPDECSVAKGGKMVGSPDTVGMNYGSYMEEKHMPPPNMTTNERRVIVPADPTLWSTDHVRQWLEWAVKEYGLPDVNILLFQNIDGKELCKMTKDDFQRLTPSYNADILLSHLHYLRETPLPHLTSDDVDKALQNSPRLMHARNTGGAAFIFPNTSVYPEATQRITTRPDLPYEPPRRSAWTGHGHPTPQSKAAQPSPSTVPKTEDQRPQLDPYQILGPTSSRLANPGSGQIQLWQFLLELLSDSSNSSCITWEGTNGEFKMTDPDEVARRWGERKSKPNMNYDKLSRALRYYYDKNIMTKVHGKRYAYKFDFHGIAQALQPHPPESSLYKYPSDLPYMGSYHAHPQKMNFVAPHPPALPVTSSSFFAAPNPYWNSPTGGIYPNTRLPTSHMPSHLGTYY
#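 His-tagged ERG Ets domain (1 uM in the protein solution; 300mM KCl, 50mM Tris-HCl, 1mM EDTA, 1mM DTT, pH 7.5) received compound, then a probe mix of 5 nM fluorescein-DNA and 100nM Texas-615-DNA. Fluorescence polarization was read for both dyes.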
# * = called active by the depositor; ? = inconclusive; . = not tested or not shown.
SMILES,D1 agonist,D1 PAM,D1 antag,DRD3 antagonist,D3 ag,ERG-DNA inh
O=c1c2cc(Br)ccc2nc(-c2ccc(Cl)cc2)n1O,107*,-6,4,12,5,8%
CC(NC(=O)CNC(=S)N(Cc1cccs1)C1CCCC1)c1ccccc1 (stereo not drawn),8,-2,-23,8,3,5%
CC/C(=C(/CC)c1ccc(OP(=O)(O)O)cc1)c1ccc(OP(=O)(O)O)cc1,.,.,.,.,7,.
CCOc1ccc(NC(=O)CN(Cc2ccccc2)S(=O)(=O)c2ccc3nc(C)sc3c2)cc1,1,-6,0,.,2,-1%
COc1cccc(NC(=O)CN2CCC(C)CC2)c1,2,0,9,-25,-6,-8%
O=C(CCSc1nc(-c2ccco2)cc(C(F)(F)F)n1)Nc1cccc(O)c1,1,-2,3,.,-5,-4%
O=c1c2cc(Cl)ccc2nc(-c2ccc([N+](=O)[O-])cc2)n1O,3,-1,-3,-26,-5,-9%
CCOC(=O)N1CCN(CC(=O)Nc2sc(CC)cc2C(=O)c2ccc(OC)cc2)CC1,8,2,-31*,3,14,6%
Cc1ccc(S(=O)(=O)N2CCOCC2)cc1NC(=O)CSc1ncccn1,2,-7,-9,1,-2,0%
CC(=O)NNC(=O)CCn1nnc2ccccc21,0,-6,11,6,6,-10%
CN(C)C(=S)Nc1nc2ccccc2s1,2,-4,-30*,2,-2,5%
CC#CCN(Cc1ccco1)C(=O)C1CCC(=O)N(Cc2ccccc2F)C1 (stereo not drawn),1,-2,-6,-1,3,14%
Cc1nn(CCCC(=O)Nc2ccccn2)c(C)c1[N+](=O)[O-],2,0,17,9,2,-4%
O=C(CNC(=O)c1ccccc1)OC(CCc1ccccc1)C(=O)Nc1cc(C(F)(F)F)ccc1Cl (stereo not drawn),8,-6,-37*,.,.,.
Cc1ccc(CNC(=O)CCC(=O)Nc2nnc(C)s2)cc1,3,0,0,-6,-1,8%
CN(C)CCCN1c2ccccc2CCc2ccc(Cl)cc21,36*,-3,-96*,-104*,-87,-6%
O=C(Oc1ccc(C(=S)N2CCOCC2)cc1)c1ccccc1F,2,-1,-4,24,14,-8%
CCC1C(=O)N(c2nc(C)cc(C)n2)N=C1C (stereo not drawn),2,1,4,6,10,2%
CC(C)CCN1CCC(CN2C(=O)C(=O)NC[C@@H]2Cc2ccccc2)CC1,.,.,.,9,-6,-8%
O=C(c1cc(Br)c(Br)s1)N1CCN(C/C=C/c2ccccc2)CC1,2,6,-1,-78*,3,-1%
CC(C)Oc1ccc(Cc2cnc(N)nc2N)cc1,0,0,-3,21,1,-12%
CS(=O)(=O)N(CC(=O)N1CCc2ccccc2C1)c1cccc(F)c1,3,-5,-18,1,-5,17%
COc1ccc(C(=O)Nc2cccc(-c3cn4ccsc4n3)c2)c(OC)c1,0,-3,-17,.,63*,3%
Cc1ccc(C(=O)NC(C)C2CCCO2)o1 (stereo not drawn),8,-10,-11,4,2,-3%
CC(C)[C@H](NC(=O)OCc1ccccc1)C(=O)OCC(=O)N1CCN(c2ccc(F)cc2)CC1,6,-2,-65*,-2,1,4%
SMILES,D1 agonist,D1 PAM,D1 antag,DRD3 antagonist,D3 ag,ERG-DNA inh
CC(C)(C)OC(=O)N1CCC(c2c(C(=O)Nc3ccc4c(c3)OCCO4)cnn2-c2ccccc2)CC1,2,-8,-30*,.,7,0%
COc1ccc(CNC(=O)C(c2ccco2)N(Cc2cccs2)C(=O)Cc2cccs2)cc1 (stereo not drawn),29,7,-14,-13,2,-7%
Cc1ccccc1C(=O)Nc1ccnn1C1CCN(Cc2c(C)n(C)c3ccccc23)CC1,12,-3,-34*,?,-19,-3%
COCCn1c(/C=C/c2ccccc2)nc2ccccc21,-1,-3,-34*,2,-2,4%
COc1ccc(C(=O)c2sc(Nc3ccccc3)c(C(=O)Nc3ccc(OC)c(OC)c3)c2N)cc1,2,1,-1,?,-5,-1%
Cc1cc(C)n2c(SCc3ccccc3Cl)nnc2n1,2,-4,9,-1,-5,-5%
Cn1ccc(C(=O)Nc2ccc(Br)cc2Br)n1,1,-16,-43*,-3,-1,-18%
COCCN(C(=O)COC(=O)/C=C/c1ccc(OC)c(OC)c1)c1c(N)n(Cc2ccccc2)c(=O)[nH]c1=O,1,-2,-5,-69*,-3,9%
CCN(CC)c1ccc(C(=C2C=CC(=[N+](CC)CC)C=C2)c2ccc(N(CC)CC)cc2)cc1,.,.,.,-19,-10,?
CCOc1ccc(N(CC(=O)NCCOc2ccc(C)cc2)S(=O)(=O)c2ccccc2)cc1,54*,12,-38*,5,3,-11%
O=C(/C=C/c1ccc(Cl)cc1Cl)c1ccc[nH]1,-1,0,7,-17,-1,5%
CCCCSc1nc2c(c(C(F)(F)F)c1C#N)CCC2,-1,-4,13,4,9,-3%
CN1CCN(C(=O)/C(=C/c2cccc([N+](=O)[O-])c2)NC(=O)c2ccccc2)CC1,5,.,2,1,27,100%
COc1nc(NCCO)nc(Nc2cc(Cl)ccc2OC)n1,6,2,17,-1,-4,9%
COC(=O)c1cc(C)nc2c1C(=O)C(=O)C=C2N1CCOCC1,1,-8,-5,-100*,0,7%
CCOCCCNC(=O)C(NC(=O)Cc1cccs1)c1ccc(C)cc1 (stereo not drawn),1,-3,-44*,-25,-2,11%
Cc1ccc(C(=O)/C=C\C(=O)c2ccc(C)cc2)cc1,2,-10,-38*,1,-4,-6%
COC(=O)C1=C(C)N(CCCC(=O)O)C(=O)NC1c1cccc2ccccc12 (stereo not drawn),.,.,.,10,6,2%
CC1Cc2ccccc2N1C(=O)Cn1nnc(-c2ccccc2NC(=O)C2CCC2)n1 (stereo not drawn),0,-4,-21,-98*,9,.
Cc1ccc(C(C)C)cc1OCCOCCN1CCCC1,4,-7,3,-66*,-1,-3%
